Six1-Eya2 blk: Six1/Eya2 interaction inhibition; activity change, % (concentration not given with the values); AID 651725; 360,000 tested, 0.56% active; AlphaScreen GST-Six1/His-Eya2 binding, biochemical; hits give low values; in the data active = activity change below about -65%; inconclusive = mostly about -30% to -63%
Target sequence (O00167 whole entry, looked up): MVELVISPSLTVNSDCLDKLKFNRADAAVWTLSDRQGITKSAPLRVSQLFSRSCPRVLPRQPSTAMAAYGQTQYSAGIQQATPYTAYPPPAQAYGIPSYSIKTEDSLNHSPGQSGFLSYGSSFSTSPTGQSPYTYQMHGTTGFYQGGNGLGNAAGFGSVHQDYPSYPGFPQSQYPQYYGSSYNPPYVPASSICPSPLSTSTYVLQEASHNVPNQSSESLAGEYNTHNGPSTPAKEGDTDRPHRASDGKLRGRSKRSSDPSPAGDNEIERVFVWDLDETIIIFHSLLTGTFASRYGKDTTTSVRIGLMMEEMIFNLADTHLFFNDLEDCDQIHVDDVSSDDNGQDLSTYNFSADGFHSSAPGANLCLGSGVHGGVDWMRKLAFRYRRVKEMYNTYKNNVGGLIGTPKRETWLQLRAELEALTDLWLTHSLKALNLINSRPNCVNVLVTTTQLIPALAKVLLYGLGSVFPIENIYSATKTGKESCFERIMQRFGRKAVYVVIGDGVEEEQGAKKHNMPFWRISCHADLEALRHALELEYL
Target sequence (Q15475 whole entry, looked up): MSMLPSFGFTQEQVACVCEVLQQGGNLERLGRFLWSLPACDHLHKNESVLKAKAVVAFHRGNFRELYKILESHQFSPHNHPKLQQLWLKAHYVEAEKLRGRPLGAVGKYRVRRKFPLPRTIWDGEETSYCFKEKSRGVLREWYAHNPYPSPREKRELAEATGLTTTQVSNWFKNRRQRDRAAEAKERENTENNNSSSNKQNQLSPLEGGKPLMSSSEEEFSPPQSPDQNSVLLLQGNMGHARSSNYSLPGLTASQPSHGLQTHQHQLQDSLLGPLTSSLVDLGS
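GST-Six1 + His-Eya2 (5X stock: 250/500 nM); Tris pH 8.0, 300 mM NaCl, 0.05% BSA, 0.02% Tween 20; GSH donor/Ni acceptor beads; 1 h 37 °C dark; AlphaScreen readout.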
TDP1 cell CPT: DT40-hTDP1 cell growth loss with CPT. chicken DT40 Tdp1-/-;hTDP1 cells + 20 nM CPT, ATP luminescence, 48 h. Potency, µM (doses to about 46.2 µM), for inactives: at the highest dose activity change, negative = growth inhibition, most hits filed as inhibitors. 420,000 tested, 12% active. AID 686979; note: potency is the fitted concentration of half-maximal effect; nearly all actives have a fitted effect of over 55% in size
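Chicken DT40 Tdp1-/- cells stably complemented with human TDP1 were seeded at 400 cells/well in medium containing 20 nM camptothecin, exposed to pin-transferred compounds, and grown at 37 °C for at least 48 hr. Viability was read as ATP luminescence.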
TDP1 cell noCPT: qHTS for Inhibitors of human tyrosyl-DNA phosphodiesterase 1 (TDP1): qHTS in cells in absence of CPT; 420,000 tested, 15% active; DT40 Tdp1-/- hTDP1 cells, no CPT, ATP luminescence, 48 h; Potency, µM (series often up to 46.2 µM), for inactives: at the highest dose activity change, negative = growth inhibition, usual class: inhibitors; note: potency is the fitted concentration of half-maximal effect; nearly all actives have a fitted effect of over 55% in size
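Camptothecin absent (DMSO only). Human TDP1-complemented DT40 knockout cells, 400 cells/well, 37 °C for minimum 48 hr; ATP measured via CellTiter-Glo, 30 min dark incubation, luminescence.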
CtBP-E1A blk: inhibitors of CtBP/E1A interaction; AID 651724; activity change, % (concentration not given with the values); AlphaScreen GST-E1A/His-CtBP binding, 1536-well; hits give low values; 340,000 tested, 0.49% active; in the data active = activity change below about -65%; inconclusive = mostly about -30% to -63%
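AlphaScreen with 125 nM GST-E1A and 125 nM His-CtBP (5X stocks) in Tris pH 8.0, 300 mM NaCl, BSA, Tween 20, TCEP. Compounds preincubated 2 h at 37 deg C, then glutathione donor/nickel acceptor beads added for 1 h at 37 deg C in dark.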
IL1B secr inh: inhibitors of inflammasome signaling (IL-1 beta secretion). THP-1 LPS/ATP IL-1B secretion, AlphaLISA, 16 h; hits give low values. activity change, % at 57.5 µM. 360,000 tested, 4.7% active. AID 743279; in the data active = activity change below about -50%; inconclusive = mostly about -30% to -49%
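Secreted IL-1B measured by AlphaLISA bead assay after 16 h compound exposure of THP-1 cells; compounds (final up to 57.5 uM) added 1 h before LPS (250 ng/mL) and ATP (1.25 mM) stimulation; lower signal means less secretion.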
TDP1 inh: TDP1 (human) enzyme inhibition | Q9NUW8 | recombinant TDP1, AlphaScreen DNA substrate cleavage | Potency, µM (doses to about 130 µM), inactives show top-dose activity change, negative = inhibition, hits mostly inhibitors | 350,000 tested, 0.28% active | AID 485290; note: potency is the fitted concentration of half-maximal effect; nearly all actives have a fitted effect of over 40% in size
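Recombinant E. coli-expressed Tdp1 (1 nM) preincubated with compound 15 min at RT, then 5'-biotin/3'-phosphotyrosine-FITC DNA substrate (15 nM) added for 5 min. AlphaScreen beads (10 ug/ml) added, 10 min RT; tyrosine-FITC cleavage read as signal loss.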
Numbers without * were called inactive; ? = inconclusive; . = no result given; [ ] = another dose, or the depositor's remark. In the library only some 18% were active in any assay of this set; here they are far more common. Unless noted, calls come from the whole dose curve; as a rule, active = well fitted curve in the direction sought with a large enough effect; inconclusive = small, poorly fitted or top-dose-only effect, or another doubt; inactive = no such curve, though single readings can be large; an effect the other way counts as inactive or inconclusive. % is set by controls: 0 for no effect and ±100 for the full control effect.

SMILES	Six1-Eya2 blk	TDP1 cell CPT	TDP1 cell noCPT	CtBP-E1A blk	IL1B secr inh	TDP1 inh
CCc1nc2scc(-c3ccc(C)cc3)c2c(=O)n1N	3.9	3.7%	-18.6%	3.2	0.5	0.0%
CCN(CC)c1ccc(NC(=O)c2ccccc2F)cc1	-26.4	?	23.1µM*	-21.9	16.0	13.0%
CCCCCc1c(-c2ccc(OC)cc2)ncn1CCc1ccccc1OC	-18.9	13µM*	14.6µM*	-1.5	-94.3*	.
Cc1c(CCO)c(=O)n2c([nH]c3ccccc32)c1C#N	-15.9	-18.5%	4.7%	-15.9	-3.4	.
COc1cc(CNc2nc3c(C)cc(C)cc3s2)ccc1O	-3.4	?	20.6µM*	-1.6	-17.3	.
COc1ccc(NC(=O)C2Cc3c(-c4ccncc4)ccnc3O2)cc1OC (centres undefined)	0.2	?	?	3.1	0.0	.
Cc1ccccc1Cn1c(=O)n(CCc2ccccc2)c(=O)c2sc3ccccc3c21	.	0.5%	-3.9%	.	.	9.0%
O=C(c1ccc2[nH]ccc2c1)N1CCOc2ccc(CN3CCN(c4ccccn4)CC3)cc2C1	.	-4.0%[9.04 µM]	?	.	.	.
O=C(NC1CCCCC1)c1ccc2c(c1)sc1nc(-c3ccccc3)cn12	.	?	10.3µM*	.	.	-1.3%
COc1ccc(C2c3ccc4ccccc4c3Oc3ncn(Cc4ccco4)c(=N)c32)cc1OC (centres undefined)	-13.7	23.1µM*	16.4µM*	2.7	?	8.1%
C/C(=N\NC(=O)c1ccccc1)c1ccccc1Br	-2.3	0.82µM*	0.651µM*	-12.5	0.0	-2.8%
Cc1ccc(Cl)cc1N1CCN(C(=O)c2ccccc2SCC(=O)N2CCCC2)CC1	-2.2	20.6µM*	8.2µM*	5.3	-1.5	3.2%
CCCCCc1c(-c2ccc(Cl)cc2)ncn1CCc1ccccc1OC	-15.0	8.2µM*	7.31µM*	-1.5	-62.5*	.
CCc1ccc(NC(=O)CNC(=O)c2cn(-c3ccccc3OC)c(=O)c3ccccc23)cc1	-3.2	-10.7%	-14.8%	-3.4	14.8	4.2%
Cc1ccc(CN2CCN(Cc3cccc(-n4cccn4)c3)CC2CCO)cc1 (centres undefined)	-10.8	11.6µM*	?	-0.1	-1.3	5.4%
Cc1cnc(C(=O)OCC(=O)NC(C)C)cn1	4.0	1.8%	-5.0%	1.7	30.8	2.0%
Cn1c2ccccc2c2cc(C(=O)NNC(=O)CCl)sc21	-1.5	3.66µM*	9.2µM*	9.7	-132.6*	?
O=[N+]([O-])c1ccccc1CN1CCN(Cc2ccc3ccccc3c2)CC1	?	-28.3%	-10.8%	.	2.1	.
CC(=O)c1ccc(N2CCN(C(=O)[C@H](C)NC(=O)c3ccccc3Cl)CC2)cc1	0.0	?	?	1.4	0.3	9.2%
O=C(/C=C\c1ccco1)Oc1cccc2cccnc12	-75.8*	0.581µM*	0.651µM*	-74.3*	-165.4*	?
CN(C(=O)COC(=O)c1cnc(Cl)c(Cl)c1)C1CCS(=O)(=O)C1 (centres undefined)	-5.4	-25.2%	-24.9%	0.1	-86.0*	-3.7%
CC(=O)c1c(C)[nH]c(C(=O)OCc2ccccc2)c1C	-10.4	?	20.6µM*	-8.3	-2.6	5.8%
CCn1c(C)[n+](CC)c2ccc(C(=O)N(C)c3ccccc3)cc21	4.3	-2.8%	9.8%	.	0.0	6.0%
COc1cccc(NC(=O)Nc2nnc([C@@H]3C[C@H](O)[C@@H](CO)O3)s2)c1	0.4	-11.2%	?	2.1	15.9	.
CCOC(=O)[C@]12CCC=C1N(Cc1ccco1)C(=O)[C@H](CC(=O)NCc1cccc3ccccc13)C2	-11.9	-15.7%	-16.7%	0.0	-13.6	.
SMILES	Six1-Eya2 blk	TDP1 cell CPT	TDP1 cell noCPT	CtBP-E1A blk	IL1B secr inh	TDP1 inh
CCCCNCc1nc2ccccc2c(=O)[nH]1	-14.4	-15.9%	-28.3%	-21.9	-52.3*	8.1%
Nc1nc(=S)n(-c2ccccc2)[nH]1	4.3	-0.3%	2.0%	15.9	4.4	7.4%
CC(=NNC(=O)c1ccccc1N)c1ccccc1O	-21.4	5.17µM*	5.8µM*	-26.6	127.8	.
CCN(CC)c1ccc(/C=C(/C#N)c2nc3ccc(C)cc3[nH]2)c(OC(C)C)c1	-22.7	14.6µM*	20.6µM*	0.0	?	7.3%
O=C(CCl)N1CCN(S(=O)(=O)c2ccc3c(c2)OCCCO3)CC1	4.6	5.17µM*	3.66µM*	-5.3	-96.4*	0.1%
Nn1cc(-c2ccccc2)nc1SCC(=O)N1CCN(S(=O)(=O)c2ccc3ccccc3c2)CC1	4.6	?	?	-6.5	-50.7*	8.8%
CC(C)N(C)Cc1nnnn1CC(=O)NCc1cc(F)cc(C(F)(F)F)c1	-6.0	-16.9%	0.7%	5.4	9.5	.
O=C(N/N=C/c1cn(-c2ccccc2)nc1-c1cc2ccccc2o1)c1c[nH]c2ccccc12	2.4	?	4.61µM*	-7.9	-60.2*	-1.2%
Cc1ccc(/C=N/NC(=O)c2ccc3c(c2)OCCO3)s1	5.0	20.6µM*	20.6µM*	-7.7	16.4	3.5%
CN1C(=O)/C(=C/c2ccccc2Cl)Sc2ccc(C(=O)NCc3cccnc3)cc21	-5.2	?	?	-1.3	-68.5*	6.1%
O=C(Cn1c(=O)[nH]c2ccccc2c1=O)Nc1ccc2c(c1)OCO2	-6.2	-1.1%	1.0%	-8.6	0.0	7.0%
COC(=O)[C@]12CCCCC=C1N(CCc1ccc(OC)c(OC)c1)C(=O)[C@H](CC(=O)N1CCSCC1)C2	-2.6	?	?	-22.9	?	.
COC(=O)C(C)Sc1nc2c(c(-c3ccc(OC)cc3)c1C#N)-c1ccccc1C2=O (centres undefined)	-0.6	-16.3%	?	0.1	19.7	.
O=C(C[C@H]1C/C=C/CC[C@H](Cc2ccc(F)cc2)C(=O)O[C@H](c2ccccc2)CNC1=O)NCCO	-1.1	?	?	1.1	9.4	-0.6%
CC(C)(C)c1cc(NCCCn2ccnc2)n2ncc(-c3ccc(Cl)cc3)c2n1	5.2	?	18.4µM*	-7.8	-86.4*	10.5%
COc1ccccc1N1CCN(C(=O)c2cnn(-c3ccc(C)c(C)c3)c2C2CCN(C(=O)OC(C)(C)C)CC2)CC1	.	20.6µM*	20.6µM*	.	.	4.2%
